{"source": "PubChem BioAssay (Tox21)", "note": "Inconclusive results are not listed. Values without a mark were called inactive. Active and inactive are the calls of the source. Calls come from the whole dose curve; as a rule, active = well fitted inhibition curve with a large enough effect in the repeat runs; inconclusive = weak or mixed curves; inactive = no such curve, though single readings can be large or run the other way. % is set by controls: 0 for no effect and ±100 for the full control effect; potency is the fitted concentration of half-maximal effect.", "data": [{"biological_target": "Cytochrome P450 2C19 (Homo sapiens) (UniProt P33261)", "sequence (P33261 whole entry, looked up)": "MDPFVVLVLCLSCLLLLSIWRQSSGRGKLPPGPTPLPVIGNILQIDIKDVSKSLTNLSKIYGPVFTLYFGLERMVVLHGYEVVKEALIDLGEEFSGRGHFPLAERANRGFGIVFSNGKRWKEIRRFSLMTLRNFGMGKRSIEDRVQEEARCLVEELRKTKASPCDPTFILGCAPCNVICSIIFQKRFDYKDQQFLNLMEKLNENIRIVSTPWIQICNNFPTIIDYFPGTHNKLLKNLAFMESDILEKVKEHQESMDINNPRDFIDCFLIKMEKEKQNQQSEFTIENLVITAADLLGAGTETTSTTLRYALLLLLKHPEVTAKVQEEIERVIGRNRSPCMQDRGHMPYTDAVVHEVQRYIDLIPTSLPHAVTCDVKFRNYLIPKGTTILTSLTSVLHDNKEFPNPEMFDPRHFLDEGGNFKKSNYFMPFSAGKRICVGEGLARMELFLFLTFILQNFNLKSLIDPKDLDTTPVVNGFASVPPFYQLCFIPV", "test": "Cytochrome P450 Family 2 Subfamily C Member 19 (CYP2C19) small molecule antagonists: luciferase reporter qHTS assay (AID 1671197); note: nearly all actives have a fitted effect of over 65% in size", "settings": "P450-Glo CYP2C19 enzyme, luciferin luminescence, 1 h; series mostly up to 52.9 µM; activity change, negative = inhibition: at the top concentration", "how_it_was_run": "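Luminescent readout of CYP2C19 activity: luciferin product detected 20 min after adding detection reagent. Before that, compound and enzyme-substrate mix preincubated 10 min at room temperature; NADPH-regenerating system started a 1 h, 37C reaction. Ketoconazole as positive control.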", "values": [{"smiles": "CCOC(=O)C1=NOC(c2ccccc2)(c2ccccc2)C1", "Potency": "20 µM (active)"}, {"smiles": "O=C(O)Cc1csc(-c2ccc(Cl)cc2)n1", "activity change, negative = inhibition": "13%"}, {"smiles": "Cc1ccc(C(=O)c2ccc(CC(=O)O)n2C)cc1", "activity change, negative = inhibition": "-0.184%"}, {"smiles": "CC1=CCC(O)(C(C)C)CC1", "note": "(stereo not drawn)", "activity change, negative = inhibition": "-0.495% [at 115 µM]"}, {"smiles": "Cc1ncc([C@@H](CCCCCCc2ccc3c(n2)NCCC3)CC(=O)O)cn1", "activity change, negative = inhibition": "-1.17% [at 115 µM]"}, {"smiles": "CC1=CC(=O)[C@H]2C[C@@H]1C2(C)C", "activity change, negative = inhibition": "24.1% [at 115 µM]"}, {"smiles": "CC[N+](CC)(CC)CCOc1cccc(OCC[N+](CC)(CC)CC)c1OCC[N+](CC)(CC)CC", "activity change, negative = inhibition": "9.66%"}, {"smiles": "CCCCOCCOC(=O)COc1cc(Cl)c(Cl)cc1Cl", "Potency": "35.6 µM (active)"}, {"smiles": "C[C@H]1[C@H](NC(=O)/C(=N/OC(C)(C)C(=O)O)c2csc(N)n2)C(=O)N1S(=O)(=O)O", "note": "(stereo in doubt)", "activity change, negative = inhibition": "-6.39%"}, {"smiles": "CCN(CC#N)c1cccc(C)c1", "Potency": "71 µM (active)"}, {"smiles": "CCN(C=O)CC", "activity change, negative = inhibition": "-4.18% [at 115 µM]"}, {"smiles": "CCC1C(=O)OCC1Cc1cncn1C", "note": "(stereo not drawn)", "activity change, negative = inhibition": "30%"}, {"smiles": "CO/N=C(\\C(=O)N[C@@H]1C(=O)N2C(C(=O)O)=C(CSc3nc(=O)c(O)nn3C)CS[C@H]12)c1csc(N)n1", "activity change, negative = inhibition": "5.14%"}, {"smiles": "CC(=O)Nc1ccc(OCC(O)CNC(C)C)cc1", "note": "(stereo not drawn)", "activity change, negative = inhibition": "42.2%"}, {"smiles": "COCCOCC(OC)OC", "activity change, negative = inhibition": "17.5%"}, {"smiles": "CC(C)(N)C#N", "activity change, negative = inhibition": "4.89% [at 115 µM]"}, {"smiles": "CN(C)CCCN(C)CCCN(C)C", "activity change, negative = inhibition": "-14.4% [at 115 µM]"}, {"smiles": "CCOc1ccccc1OCC", "Potency": "71 µM (active)"}, {"smiles": "Nc1ccncc1N", "activity change, negative = inhibition": "-11.9%"}, {"smiles": "C=CCOCC(O)CO", "note": "(stereo not drawn)", "activity change, negative = inhibition": "28.2% [at 115 µM]"}, {"smiles": "Cc1ccnc(NS(=O)(=O)c2ccc(N)cc2)n1", "activity change, negative = inhibition": "29.3%"}, {"smiles": "N[C@@H](CCC(=O)O)C(=O)O", "Potency": "71 µM (active)"}, {"smiles": "C[N+]12CCC(CC1)C(OC(=O)C(O)(c1ccccc1)c1ccccc1)C2", "note": "(stereo not drawn)", "activity change, negative = inhibition": "-2.23%"}]}]}
